JMJD2A Tudor: blocks the human JMJD2A Tudor domain. AlphaScreen JMJD2A-Tudor / H3K4me3 peptide binding. 390,000 tested, 4.4% active. O75164. Potency, µM (doses to about 114 µM), for the others: at the highest dose activity change, negative = inhibition, hits mostly inhibitors; further: on the % scale 0 is the no-effect control and ±100 the full control effect; nearly all actives have a fitted effect of over 50% in size
Target sequence (O75164 whole entry, looked up, the tested form may be a part): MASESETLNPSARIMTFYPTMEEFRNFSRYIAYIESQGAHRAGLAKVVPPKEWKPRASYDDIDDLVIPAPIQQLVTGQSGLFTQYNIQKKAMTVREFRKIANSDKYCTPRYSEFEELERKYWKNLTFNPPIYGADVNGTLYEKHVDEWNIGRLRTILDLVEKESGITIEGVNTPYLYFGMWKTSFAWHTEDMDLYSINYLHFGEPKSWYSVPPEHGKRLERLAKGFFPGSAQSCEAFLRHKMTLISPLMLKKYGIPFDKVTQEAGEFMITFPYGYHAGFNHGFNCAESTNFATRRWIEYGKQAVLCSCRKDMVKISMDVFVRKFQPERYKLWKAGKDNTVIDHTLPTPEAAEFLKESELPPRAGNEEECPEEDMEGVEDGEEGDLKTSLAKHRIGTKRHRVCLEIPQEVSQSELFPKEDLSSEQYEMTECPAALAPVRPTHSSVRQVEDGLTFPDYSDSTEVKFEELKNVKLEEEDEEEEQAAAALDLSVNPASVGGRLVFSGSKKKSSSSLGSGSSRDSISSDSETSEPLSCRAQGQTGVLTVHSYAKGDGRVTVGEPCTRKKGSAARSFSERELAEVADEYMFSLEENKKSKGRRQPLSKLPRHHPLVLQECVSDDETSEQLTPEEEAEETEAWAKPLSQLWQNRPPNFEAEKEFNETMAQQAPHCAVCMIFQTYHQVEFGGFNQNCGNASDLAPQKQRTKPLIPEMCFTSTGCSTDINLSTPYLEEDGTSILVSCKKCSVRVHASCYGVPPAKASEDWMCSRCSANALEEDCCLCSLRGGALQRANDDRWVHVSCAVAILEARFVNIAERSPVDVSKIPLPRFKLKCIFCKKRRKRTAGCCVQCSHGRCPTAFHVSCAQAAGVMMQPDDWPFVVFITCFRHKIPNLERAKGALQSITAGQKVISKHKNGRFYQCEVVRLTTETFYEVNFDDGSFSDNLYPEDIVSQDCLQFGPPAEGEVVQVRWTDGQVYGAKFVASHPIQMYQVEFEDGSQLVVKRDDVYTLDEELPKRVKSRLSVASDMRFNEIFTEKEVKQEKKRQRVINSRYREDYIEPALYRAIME
Sfp inh: Sfp phosphopantetheinyl transferase inhibition; Potency, µM, inactives show largest response in the series, negative = inhibition, usual class: inhibitors; Biochemical Sfp PPTase activity, qHTS; 310,000 tested, 3.5% active; Q9F4F7;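 further: the enzyme is Sfp with the accession as filed and its product quenches rhodamine fluorescence; 0% = enzyme reaction without inhibitor and -100% = no enzyme wells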
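After 15 min at room temperature with compound, 15 nM Sfp received 5 uM rhodamine-CoA plus 12.5 uM BHQ-2-ybbR (50 mM Hepes pH 7.6, 10 mM MgCl2). Rate came from the fluorescence difference over 30 min, ex 525/em 598 nm.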
PLK1 PBD block: inhibitors of human PLK1 polo-box domain binding; P53350; Plk1 PBD binding of FITC phosphopeptide, fluorescence polarization; Potency, µM, for inactives: max response, negative = inhibition, usual class: inhibitors; 360,000 tested, 2.8% active; AID 720504; further: series mostly up to about 57 µM; on the % scale 0 is the no-effect control and ±100 the full control effect; nearly all actives have a fitted effect of over 65% in size
G9a inh: G9a (human) methyltransferase inhibition; Q96KQ7; G9a H3K9 monomethylation, AlphaScreen, 2 h; Potency, µM (top dose mostly 102 µM), for the others: at the top dose activity, negative = inhibition, most hits filed as inhibitors; 350,000 tested, 8.8% active; AID 504332; further: on the % scale 0 is the no-effect control and ±100 the full control effect; nearly all actives have a fitted effect of over 75% in size
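Chemiluminescent proximity detection of H3K9 monomethylation, read after 10 min bead incubation in the dark. Reaction: 20 nM G9a, 500 nM biotin-H3K9 peptide, 20 uM SAM cofactor, 2 h, room temperature, following 15 min enzyme-compound preincubation.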
BAZ2B inh: inhibitors of human BAZ2B bromodomain; Potency, µM (titrated, usually from 114 µM), inactives show at the top dose activity change, negative = inhibition, most hits filed as inhibitors; AID 504333; 360,000 tested, 4.4% active; AlphaScreen BAZ2B-H3K14Ac peptide displacement; Q9UIF8; further: on the % scale 0 is the no-effect control and ±100 the full control effect; nearly all actives have a fitted effect of over 60% in size
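Complex of BAZ2B and biotin-H3K14Ac (50 nM apiece) forms over 30 min at RT, then faces library compounds up to 110 uM for another 30 min; AlphaScreen beads added, 20 min dark incubation, luminescence read.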
HP1b binding inh: HP1-beta chromodomain-methylated histone interaction inhibition | P83916 | AlphaScreen HP1-beta / biotin-H3K9me3 peptide binding | Potency, µM (titrated, usually from 114 µM), for the others: at the top dose activity change, negative = inhibition, usual class: inhibitors | 390,000 tested, 0.56% active; further: nearly all actives have a fitted effect of over 70% in size
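AlphaScreen: HP1-beta (50 nM) preformed 30 min with biotin-H3(1-18)K9me3 peptide (50 nM) in PBS pH 7.4, 0.01% Tween-20. Compound added for 30 min at RT, then streptavidin donor/nickel chelate acceptor beads (10 ug/mL) for 30 min.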
Active calls of the source: *; ? = inconclusive; . = no result shown; ! = not confirmed by another sample; [ ] = another dose, or the depositor's remark. In the library only some 12% were active in any assay of this set; here they are far more common. The call rests on the fitted dose curve; in most records, active means well fitted curve in the direction sought with a large enough effect; inconclusive means small, poorly fitted or top-dose-only effect, or another doubt; inactive means no such curve, though single readings can be large; an effect the other way counts as inactive or inconclusive. Potency means the concentration at half of the fitted maximal effect.

SMILES	JMJD2A Tudor	Sfp inh	PLK1 PBD block	G9a inh	BAZ2B inh	HP1b binding inh
CCOc1cc(-c2ccc(OC(=O)c3ccc(OC)cc3)c(OC)c2)cc(=O)c2c(C)oc(C)c12	?	.	.	16µM*	?	-7%
COC(=O)CC1Oc2ccc(F)cc2-n2cc(-c3ccc(C)cc3)nc21 (stereo not given)	-18%	.	.	-2%[59 µM]	-16%	-1%
O=[N+]([O-])C1=CC=C2C(=NC3(CCCCC3)N2O)C1=NC1CCCCC1	?	-18%	-12%	.	3.2µM*	13µM*
O=C(Nc1nc(-c2cccs2)cs1)c1cccc(S(=O)(=O)N2CCCCC2)c1	-29%	19%	-10%	13µM*	?	23%
CN(C)S(=O)(=O)c1ccc(/C(O)=C2/C(=O)C(=O)N(Cc3cccnc3)C2c2cccs2)cc1 (stereo not given)	-17%	-10%	-12%	40µM*	-13%	36%
CC1(C)CC(=O)C(C(=O)C2CCN(S(=O)(=O)c3ccccc3)CC2)C(=O)C1	100µM*	5%	-5%	-28%	-9%	12%
Cc1ccc(/C=N/N2CCN(Cc3cccc4ccccc34)CC2)s1	-31%	8%	4%	20%[0.501 µM]	-6%	-20%
Cc1ccc(S(=O)(=O)Oc2ccc(/C=C3/C(=N)N4C(=NC3=O)SN=C4S(C)(=O)=O)cc2)cc1	?	-13%	21µM*	.	?	-7%[57 µM]
COc1ncc2nc(CCc3ccccc3)c(=O)n(C3CC3)c2n1	.	5%	.	5%[12.7 µM]	.	.
O=C1NC(=O)c2cc(Nc3ccccc3)c(Nc3ccccc3)cc21	.	7%	.	21µM*!	.	.
COc1ccccc1C(=O)Nc1ccc(N2CCCCC2)cc1	56µM*	13%	-9%	50µM*	?	?
CCCn1c(C)nc2c(N(C)CCN(C)C)nc(C)nc21	.	17%	.	.	.	.
Cc1ccc(S(=O)(=O)CC(=O)Nc2sc3c(c2C(N)=O)CCCC3)cc1	-34%	.	.	-22%[59 µM]	-2%	32%
COc1ccc(CNC(=O)CCS(=O)(=O)Cc2ccc(C)cc2)c(OC)c1	-8%	10%	4%	7%[59 µM]	-22%	22%
CCOc1cccc(/C(O)=C2/C(=O)C(=O)N(CCOC)C2c2ccco2)c1 (stereo not given)	79µM*	?	-1%	?	9%	19%
CCC1(CC)NC(=O)N(CC(=O)NC(=O)NCc2ccccc2)C1=O	-10%	3%	-28%	32µM*	5%	?
COc1cccc(C2/C(=C(/O)c3ccccc3)C(=O)C(=O)N2Cc2ccco2)c1 (stereo not given)	-19%	?	-7%	56µM*	-22%	3%
CC1CCC(NS(=O)(=O)c2ccc(Cl)nc2)CC1 (stereo not given)	2%	.	-9%	50µM*	14%	25%
O=S(=O)(c1ccc2oc(=S)[nH]c2c1)N1CCOCC1	79µM*	.	2.7µM*	1.3µM*	-38%	-41%
N#Cc1ccc(C(=O)OCC(=O)Nc2ccc(N3CCOCC3)cc2)cc1	-7%	-2%	-6%	10µM*	.	25%
CCN1CCN(C(CNS(=O)(=O)c2ccc(Cl)cc2)c2cccnc2)CC1 (stereo not given)	2%	9%	3%	79µM*	-3%	15%
CCOc1ccc(CNc2ccc3c(c2)ncn3C(C)(C)C)cc1	?	-1%	-1%	79µM*	?	-31%
O=C(O)c1ccc(CSc2nc3ccccc3c(=O)n2-c2ccccc2)cc1	5%	25%	-3%	7%	-19%	49%
Cc1ccc(NC(=O)CSc2nc3ncccc3[nH]2)cc1F	-3%	.	.	5%[59 µM]	-9%	36%
Cc1ccc([C@H]2C(C(=O)O)=CC[C@@H](c3cccs3)N2S(=O)(=O)c2ccc(C)cc2)cc1	-16%	.	-21%	.	.	20%
SMILES	JMJD2A Tudor	Sfp inh	PLK1 PBD block	G9a inh	BAZ2B inh	HP1b binding inh
O=C(c1ccc2c(c1)N(Cc1ccccc1Cl)C(=O)c1ccccc1S2)N1CCCC1	-23%	.	.	-26%[59 µM]	-17%	10%
COc1ccc(-c2nn3c(COc4ccccc4)nnc3s2)cc1OC	7%	?	?	?	-2%	-6%
O=C(COc1ccc(F)c(Cl)c1)NC(=O)NC1CCCC1	.	.	4%	.	.	.
C=CCNc1nc2c3ccccc3n(C(C)=O)c2s1	?	79µM*	27µM*	32µM*	?	-2%
CN1CCN(C(CNC(=O)C(=O)Nc2ccc(Cl)cc2)c2cccnc2)CC1 (stereo not given)	-23%	.	.	-8%[59 µM]	-8%	32%
CCC1=NN(C(=O)c2ccccc2Br)C(O)(c2ccc(Br)cc2)C1 (stereo not given)	-14%	9%	-12%	?	-34%	37%
Cc1ccc(OCCCCN2CCCCC2)cc1	-7%	17%	-6%	-3%[59 µM]	-30%	31%
CC1(C)CC(C)(c2ccc(O)cc2O)N(c2ccc3ccccc3c2)C(=S)N1 (stereo not given)	?	25%	-7%	?	45µM*	-33%
Cc1ccccc1CN(C)C(=O)CNC(=O)c1ccc2ccccc2c1	-4%	9%	5%	-5%[2.33 µM]	2%	21%
Cc1ccc2nc(Cl)cc(=O)n2c1	-2%	.	-2%	.	.	26%
COC(=O)CN(C(=S)Nc1ccccc1)C1CC(=O)N(c2ccc(OC)cc2)C1=O (stereo not given)	-24%	2%	-12%	-2%[12.7 µM]	-6%	8%
COc1ccc(C(=O)NNC2=NCCCCC2)cc1	-21%	-12%	-9%	32µM*	-36%	0%
Cc1ccc2[nH]c(C)c(CCNC(=O)c3cc4cc(Br)ccc4oc3=O)c2c1	-34%	.	.	-5%[59 µM]	?	-4%
Nc1cc(N)nc(SCC(=O)NCc2ccco2)n1	0%	10%	1%	-11%	?	27%
CCc1ccc(NC(=O)[C@H](C)NC(=O)C2CCN(C(=O)[C@@H](N)CC(C)C)CC2)cc1	-6%	1%	-10%	?	-9%	25%
CCN(C(=O)Cc1c(C(=O)O)[nH]c2ccccc12)c1cc(OC)ccc1OC	?	-2%	-3%	11%[12.7 µM]	?	17%
Cc1ccccc1N1CCN(CCCCN2C(=O)C3CCCN3C2=O)CC1 (stereo not given)	-6%	-14%	-9%	2%[59 µM]	-27%	17%
COc1ccc(CNC(=O)c2cnn(-c3ccc(C)cc3)c2-n2cccc2)cc1OC	-20%	.	.	-21%[59 µM]	?	1%

Compound activity (PubChem BioAssay)
